# Source: PubChem BioAssay (Broad Institute)
# aSyn UTR act – Activators working through SNCA 5'UTR binding (MLPCN) | activity score, % (tested at 7.5 µM), hits read low | 300,000 tested, 7.1% active | alpha-synuclein 5'UTR reporter, activators screen; in the data active means activity score below about -60%
# Starred values were filed as active, the others as inactive. A selection follows.
SMILES,aSyn UTR act
COc1cc2c(cc1OC)-c1cc(Nc3ccc(N(C)C)cc3)nc(=O)n1CC2,52
Cc1ccc2nc(NC(=O)CSCc3ccccc3)sc2c1,-79*
Cc1cc(NCc2ccccn2)n2ncc(-c3ccccc3)c2n1,-155*
CC(C)c1cc(C(=O)NC2CCCCC2)no1,-148*
CC1C/C(=C/c2ccccn2)C(=O)/C(=C/c2ccccn2)C1 (stereo not drawn),89
Clc1ccc(CSc2nncn2-c2ccc3c(c2)OCCO3)cc1,66
NNC(=O)COc1ccccc1[N+](=O)[O-],-87*
O=C(NNC(=S)Nc1cccc2ccccc12)c1cccc(Br)c1,-79*
O=C(Nc1cccc([N+](=O)[O-])c1)c1ccn[nH]1,-106*
CC(=O)/C(=N/Nc1ccc(Br)cc1)N1CCCc2ccccc21,61
COC(=O)c1ccc(/C=N/NC(=O)c2cccc(F)c2)cc1,-134*
OCc1cn(-c2ccccc2)nc1-c1cc2ccccc2o1,-179*
CN(C)c1ccc(/C=N/N2CCN(c3ccccn3)CC2)cc1,-126*
O=C(NCc1ccco1)c1cc(-c2cccs2)on1,-297*
Cc1ccc(Nc2ncnc3c2oc2ccccc23)cc1,-114*
CC(=O)Nc1cccc(C(=O)/C=C/c2ccc[nH]2)c1,-90*
c1ccc(SCCN2CCc3ccccc3C2)cc1,-97*
O=C(Nc1ccc(F)cc1)c1sc(Cl)nc1-c1ccccc1,-73*
Cc1cc(C)c(C)c(N=Nc2nc3ccccc3n2C)c1C,-75*
CC(C)Oc1ccc(Nc2ncnc3ccccc23)cc1,-136*
CCCCc1c(C)[nH]c2nc3ccccc3n2c1=O,-97*
Cc1cc2nc(SCCN3CCCC3)[nH]c2cc1C,-68*
Cc1ccc(C2/C(=C(/O)c3cnn(-c4ccccc4)c3C)C(=O)C(=O)N2CCN2CCOCC2)o1 (stereo not drawn),-121*
O=C(N/N=C/c1ccccn1)c1c[nH]c2ccccc12,-79*
COc1ccc(/C=C(\C#N)C(=O)OC2CCOC2=O)cc1 (stereo not drawn),-84*
SMILES,aSyn UTR act
CSc1nc2ncc(-c3ccsc3)c(N)n2n1,-62*
CCOc1ccc(-c2c(=O)n(OCc3ccc([N+](=O)[O-])cc3)c3ccccc3[n+]2[O-])cc1,-178*
O=C(Nc1ccc(N2CCCC2)c(Cl)c1)c1ccc2c(c1)OCCO2,-78*
COc1ccc(C(=O)/C=C/Nc2ccccn2)c(OC)c1,-160*
CCc1ccc(N(C(=O)c2csnn2)C(C(=O)NC(C)(C)CC)c2ccccn2)cc1 (stereo not drawn),-69*
O=C(Nc1cccc(Br)c1)c1cc2ccccc2o1,-184*
C=CCOc1c(OC)cc(/C=N/Nc2cccc(C(=O)O)c2)c(Br)c1Br,-177*
CC1Cc2cc(S(=O)(=O)NCc3ccccc3)ccc2N1C(=O)C1CC1 (stereo not drawn),-65*
COc1ccc(-c2cc(C(=O)NCC(c3ccccc3)N(C)C)c3ccccc3n2)cc1OC (stereo not drawn),-68*
O=C(Nc1cccc(F)c1)N1CCC(c2ccccc2)CC1,-109*
COc1ccc(C(=O)Nc2cccc3ccccc23)cc1,-138*
Cn1c(/C=C/c2cccc([N+](=O)[O-])c2)c([N+](=O)[O-])c(=O)n(C)c1=O,-194*
CC(=O)c1cccc(NC(=O)N2CCc3ccccc3C2)c1,-171*
Nc1ccc2nc3c(c(Cl)c2c1)CCCC3,-88*
S=C(Nc1ccc2cn[nH]c2c1)Nc1ccccc1Cl,-166*
Cc1cc(C(=O)NC2CCCc3c2cnn3-c2cccc(C)c2C)no1 (stereo not drawn),-118*
COc1ccc(C(=O)Nc2cccc(C(=O)N/N=C/c3ccc(OC)cc3OC)c2)cc1,83
C/C(=N\NC(=O)c1ccccc1C)c1ccc(NC(=O)c2cccs2)cc1,-148*
O=C(NNC(=O)c1cccnc1SCc1cccc([N+](=O)[O-])c1)c1ccccn1,103
CC(=O)c1ccc(Oc2ccc(C(C)=O)cc2)cc1,-96*
Cc1cc2ncn(CCOc3ccccc3)c2cc1C,-168*
COc1ccc(CCNc2ncccc2C#N)cc1OC,-114*
CCCc1nc(Nc2nc3ccccc3o2)nc(C)c1C(=O)OCC,-80*
O=S(=O)(/N=C(/Nc1ccccn1)c1ccc(Cl)cc1)c1ccc(Cl)cc1,-91*
CC/C(C)=N\Nc1nc(-c2cc3cc(OC)ccc3oc2=O)cs1,-119*
SMILES,aSyn UTR act
O=C(N/N=C\c1ccc([N+](=O)[O-])s1)c1cncc(Br)c1,77
N/C(=N\OC(=O)c1ccc(Cl)cc1)c1ccc(Cl)cc1,-122*
O=C(OCc1csc(-c2ccccc2)n1)c1ccccc1O,-149*
O=C(Nc1ccccn1)Nc1ccccc1[N+](=O)[O-],-91*
COc1ccc(-c2cn3cccc(C)c3n2)cc1F,-149*
CC(C)(C)c1ccc(OCc2ccc(C(=O)NN)o2)cc1,-107*
Cn1c(SCc2cccc(F)c2)nnc1-c1cnccn1,-98*
O=c1c2ccccc2ncn1CCCOc1ccccc1[N+](=O)[O-],-150*
CCC(=O)c1ccc(SC(=O)N(C)C)cc1O,-68*
c1ccc(-n2nnnc2Oc2ccc(-c3nnco3)cc2)cc1,-62*
CCS(=O)(=O)c1ncc(Cl)c(C(=O)Nc2ccc(S(=O)(=O)N3CCCC(C)C3)cc2)n1 (stereo not drawn),72
Cc1ccc(NC(=O)N2CCc3ccccc3C2)cc1,-212*
CCn1cc(C(=O)NCc2ccco2)c(=O)c2cc(S(=O)(=O)N3CC(C)CC(C)C3)ccc21 (stereo not drawn),82
Clc1cccc(-c2nc(-c3ccccn3)no2)c1,93
Cc1nn(-c2ccc(Cl)cc2)c(=O)c2ccccc12,-85*
N/C(=N\OC(=O)c1ccc(Cl)cc1[N+](=O)[O-])c1cccnc1,-104*
CC(=O)c1c(C)[nH]c(C(=O)OCc2cccc(C)c2)c1C,-90*
OC1CCC(NC(=S)Nc2ccc(SC(F)F)cc2)CC1 (stereo not drawn),-126*
CC(=O)NC(=S)Nc1sc2c(c1C(N)=O)CCC(C)C2 (stereo not drawn),-83*
COc1ccc(OC)c(-c2cc(C(=O)Nc3c(C)nn(Cc4ccccc4C)c3C)no2)c1,60
CCc1ccc(NC(=O)c2ccc3nc(N)sc3c2)cc1,-131*
CC1CCC(=O)N(CCSc2ccccc2)CC1 (stereo not drawn),-116*
CC(=O)Nc1ccc(-c2nnc(SCC(=O)Nc3ccc4c(c3)oc3ccccc34)n2C)cc1,-92*
O=[N+]([O-])c1ccc(Cl)c(/C=N/n2c(-c3ccncc3)n[nH]c2=S)c1,-78*
CN(C)C(CNC(=O)c1ccc2ccccc2c1)c1ccco1 (stereo not drawn),-62*
SMILES,aSyn UTR act
CC1(C)C=Cc2cc(-c3coc4cc(O)cc(O)c4c3=O)cc(O)c2O1,-149*
Nc1nc(F)nc2c1ncn2[C@@H]1O[C@H](CO)[C@@H](O)[C@H]1O,122
CCOc1cc(/C=C2\CCC/C(=C\c3cc(Cl)c(O)c(OCC)c3)C2=O)cc(Cl)c1O,-329*
Oc1ccc(/C=N/Nc2cccc3cccnc23)c(O)c1,-405*
CN(C(=O)c1ccco1)c1nnc(-c2ccc(F)cc2)s1,-200*
CN(C)c1ccc(/C=N/NC(=O)c2sccc2-n2cccc2)cc1,-150*
FC(F)(F)c1ccc(N/N=C/c2cccnc2)nc1,-115*
